Screens deposited in PubChem BioAssay by National Center for Advancing Translational Sciences (NCATS).
Most compounds without a hit are left out; they make up all but 0.52% or so of the library.
PINK1 expr mod – modulators of PINK1 expression. PINK1 immunofluorescence, high-content cytometry, 24 h. Potency, µM (series often up to 76.6 µM), most hits filed as activators. hit rate 0.2% among 410,000. AID 624263; active = well fitted activation curve with a large enough effect; inconclusive = small, poorly fitted or top-dose-only effect; cell line not stated here; note: nearly all actives have a fitted effect of over 65% in size
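Readout is PINK1 immunofluorescence, quantified alongside mitochondrial, cell and nuclear markers by laser-scanning microplate cytometry. Cells from a stable line were exposed to compound titrations (5 concentrations) for 24 hours, with CCCP controls.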
Vif-APOBEC3F blk – inhibitors of Vif-A3F interaction; HeLa A3F-eYFP + Vif (tagged APOBEC3F with the HIV-1 protein that degrades it), YFP fluorescence increase; Potency, µM (titrated, usually from 46.1 µM); hit rate 0.2% among 390,000; AID 602313; note: nearly all actives have a fitted effect of over 65% in size
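Fluorescence increase (Ex 488/Em 500-530) after overnight compound treatment at 37 deg C flags inhibition of Vif-driven A3F-eYFP loss in stable HeLa A3F-eYFP/Vif cells seeded overnight beforehand.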
TRPML1 blocker – inhibitors of human TRPML1 channel; TRPML1-inducible cells, Ca2+ dye fluorescence, FDSS; active compounds read low; inhibition of EC80 agonist-evoked calcium signal; activity change, negative = inhibition, % (no concentration beside the values); hit rate 0.02% among 390,000; in the data active = activity change below about -50%; inconclusive = between about -30% and that limit;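 note: stimulus is agonist 54-4 at its EC80 concentration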
Target sequence (Q9GZU1 whole entry, looked up): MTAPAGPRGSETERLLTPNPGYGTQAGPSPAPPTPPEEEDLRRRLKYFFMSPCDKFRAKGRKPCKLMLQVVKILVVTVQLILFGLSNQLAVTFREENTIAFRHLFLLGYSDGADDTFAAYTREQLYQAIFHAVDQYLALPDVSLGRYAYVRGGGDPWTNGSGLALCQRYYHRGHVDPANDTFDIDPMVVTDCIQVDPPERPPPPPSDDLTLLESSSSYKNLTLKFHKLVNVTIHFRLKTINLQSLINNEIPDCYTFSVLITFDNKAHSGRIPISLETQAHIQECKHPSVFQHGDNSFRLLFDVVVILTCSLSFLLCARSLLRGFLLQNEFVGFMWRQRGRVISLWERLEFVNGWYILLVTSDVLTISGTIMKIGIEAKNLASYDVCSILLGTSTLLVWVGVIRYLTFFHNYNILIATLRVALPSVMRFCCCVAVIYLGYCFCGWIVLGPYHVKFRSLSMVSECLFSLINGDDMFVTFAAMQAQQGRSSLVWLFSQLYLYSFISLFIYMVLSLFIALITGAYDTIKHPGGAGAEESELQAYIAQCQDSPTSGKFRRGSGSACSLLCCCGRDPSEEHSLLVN
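Calcium fluorescence in TRPML1-DL cells induced overnight with Tet: a 110 s read after compound pin addition, then a 110 s antagonist read after challenge with 54-4 at 4 uM final (EC80).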
Vif-APOBEC3G blk – Vif-A3G binding inhibition. Q9HC16. HeLa A3G-eYFP + Vif (tagged APOBEC3G with the HIV-1 protein that degrades it), YFP fluorescence, overnight. Potency, µM (highest dose often 46.1 µM), most hits filed as inhibitors. hit rate 0.076% among 410,000; note: nearly all actives have a fitted effect of over 60% in size
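Read-out is eYFP fluorescence (Ex 488/Em 500-530) from Vif-expressing HeLa A3G-eYFP cells; more signal means A3G escaped Vif-mediated degradation. Cells plated overnight, compound pinned in, incubated overnight at 37 deg C.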
TRPML1 ag – agonists of human TRPML1 channel; TRPML1-expressing cells, Ca2+ dye fluorescence, FDSS; activation, % (test concentration not listed); hit rate 0.12% among 410,000; AID 624414; in the data active = activation above about 50%; inconclusive = mostly about 30% to 49%
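Tetracycline-induced TRPML1-DL cells are seeded and incubated overnight before loading with a no-wash Ca2+ dye and quencher. Agonist activity is taken from the 110 s fluorescence read following compound pin-transfer on an FDSS, before EC80 54-4 challenge.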
Each line names hits and unclear results; the compound was inactive in the other large screens. Unless noted, calls come from the whole dose curve; as a rule, active = well fitted curve in the direction sought with a large enough effect; inconclusive = small, poorly fitted or top-dose-only effect, or another doubt; inactive = no such curve, though single readings can be large; an effect the other way counts as inactive or inconclusive.

CCOc1ccccc1NC(=O)C1CCN(S(=O)(=O)c2c(C)noc2/C=C/c2ccc(C)cc2)CC1	none
O=C1CC(NS(=O)(=O)c2ccc([N+](=O)[O-])cc2)CN1c1cccc(F)c1 (centres undefined)	none
Cc1ccc(NC(=O)c2ccc(NCC3CCCO3)c([N+](=O)[O-])c2)cc1Cl (centres undefined)	PINK1 expr mod inconclusive, Vif-APOBEC3F blk 11.2µM
Cn1cccc1/C=N\NC(=O)C1COc2ccccc2O1 (centres undefined)	TRPML1 ag 84.6
Cc1ccc(NC(=O)c2cc(S(=O)(=O)N3CCOCC3)c(Cl)cc2Cl)cc1	none (no result: Vif-APOBEC3F blk, Vif-APOBEC3G blk)
Cc1occc1-c1nnc(SCC(=O)Nc2nc(-c3ccccc3)cs2)o1	PINK1 expr mod 10µM
CCCS(=O)(=O)NC(=O)C1(C)CCN(C(=O)COc2ccccc2)C1 (centres undefined)	none (no result: Vif-APOBEC3F blk)
O=C(Nc1ccc(N2CCOCC2)cc1)c1cccc2ccccc12	TRPML1 blocker inconclusive, Vif-APOBEC3G blk 10µM
COc1ccc(-n2c(O)c(/C=N/NS(=O)(=O)c3ccc(C)cc3)c3ccccc3c2=O)cc1OC	Vif-APOBEC3F blk 5.01µM, Vif-APOBEC3G blk inconclusive
Cc1ccc2c(c1C)NC(=O)CC(c1ccccc1O)=N2	Vif-APOBEC3F blk 11.2µM
Cc1cc2cc(C#N)c(SCC(=O)Nc3nonc3C)nc2cc1C	PINK1 expr mod inconclusive, Vif-APOBEC3F blk 10µM, Vif-APOBEC3G blk inconclusive
COc1ccccc1N1CCN(C2CCCN(C(=O)c3cc(C4CC4)on3)C2)CC1 (centres undefined)	TRPML1 blocker -61
O=C(Nc1cccc(S(=O)(=O)N2CCCCCC2)c1)c1ccc2ccccc2n1	none
C/C(CC(=O)Nc1cccc(Br)c1)=N\NC(=O)c1ccc(O)cc1O	none
C#CCSc1nc(-c2cccs2)ccc1C#N	Vif-APOBEC3F blk 2.82µM
NC(=S)n1[nH]c(-c2ccc([N+](=O)[O-])cc2)c(N=Nc2ccc(Cl)cc2)c1=O	PINK1 expr mod 11µM
CCc1ccc(NC(=O)Nc2ccc3c(c2)N(C)C(=O)CS3)cc1	PINK1 expr mod 17.8µM
COC(=O)C1=C(C)N(Cc2ccccc2)C(=S)N[C@H]1c1ccccc1	Vif-APOBEC3F blk inconclusive, TRPML1 ag 64.6
CC(C)CN(C(=O)COC(=O)c1ccc([N+](=O)[O-])s1)c1c(N)n(Cc2ccccc2)c(=O)[nH]c1=O	PINK1 expr mod 40µM, Vif-APOBEC3F blk inconclusive, Vif-APOBEC3G blk inconclusive
Clc1ccccc1Cn1c(/C=C/c2ccco2)nc2ccccc21	Vif-APOBEC3F blk inconclusive, Vif-APOBEC3G blk 10µM
COc1cc(OC)c2c(c1)C(=O)OC2c1cc(OC)c(OC)cc1C (centres undefined)	none (no result: Vif-APOBEC3F blk, TRPML1 blocker)
COc1cccc(/C=N/NC(=O)c2ccoc2C)c1	none
CCCC(=O)Nc1ccc(-c2nc3ncccc3o2)cc1C	none
Cc1c(C(=O)N2CCC(C(=O)Nc3ccc(F)cc3)CC2)sc2nc[nH]c(=O)c12	none
O=C(NC1CC1)c1cccc2c1C(=O)c1ccc(N3CCC(Cc4ccccc4)CC3)cc1S2(=O)=O	Vif-APOBEC3F blk 22.4µM, Vif-APOBEC3G blk inconclusive, TRPML1 ag inconclusive
Cc1noc(C)c1CSc1nc2[nH]ncc2c(=O)n1-c1ccccc1	none
O=S(=O)(NCC1(N2CCOCC2)CCCCC1)c1ccc(Cl)cc1C(F)(F)F	TRPML1 ag 81
Cc1noc(C)c1CSc1nc2ccccc2c(=O)n1-c1ccccc1	Vif-APOBEC3G blk 3.55µM
CCCCN(C(=O)c1ccc([N+](=O)[O-])s1)c1c(N)n(CCCC)c(=O)[nH]c1=O	Vif-APOBEC3F blk 13µM
COc1cccc(C(=O)Nc2c(C(=O)Nc3ccc(F)cc3)oc3ccccc23)c1OC	none
CC1=Nc2ccc(C)cc2/C1=C/c1c(N)n2oc(C)cc2nc1=O	PINK1 expr mod inconclusive, Vif-APOBEC3F blk 11.2µM, Vif-APOBEC3G blk inconclusive
O=C(Nc1ccccn1)c1ccc2c(c1)S(=O)(=O)c1ccccc1C2=O	none
COc1ccc(/C=N/NC(=O)c2[nH]c3ccc(Br)cc3c2-c2ccccc2)c(C(=O)O)c1OC	Vif-APOBEC3F blk inconclusive, Vif-APOBEC3G blk inconclusive
Cc1ccc([N+](=O)[O-])cc1N=Nc1c(C)[nH]n(C(N)=S)c1=O	none
COC(=O)[C@@H](c1ccccc1)N(C)S(=O)(=O)c1cccc(S(=O)(=O)N(C)[C@@H](C(=O)OC)c2ccccc2)c1	TRPML1 ag 73.6
CC/C(C)=N\N=C\c1c(O)n(CC)c2cc(C3=NNC(=O)CC3)ccc12	none
COc1ccccc1-n1cnc2cc(NCc3ccccn3)ccc21	TRPML1 blocker -50.5
COc1ccc(C(=O)/C=C/c2ccc(N(C)C)cc2)c(OC)c1	Vif-APOBEC3F blk inconclusive, Vif-APOBEC3G blk inconclusive, TRPML1 ag 128.4
COc1ccc(C(=O)/C=C/Nc2ccc([N+](=O)[O-])cc2C)c(OC)c1	PINK1 expr mod inconclusive, Vif-APOBEC3F blk 22µM
Oc1ccc(CNc2ccccc2F)c2cccnc12	PINK1 expr mod 28µM
C[n+]1c2n(c3ccccc31)N=C(c1ccccc1)CS2	PINK1 expr mod inconclusive
O=C(NNC(=S)Nc1ccc(F)cc1)c1cccc([N+](=O)[O-])c1	none
Cc1cc(C)nc(N/N=C/C2=C(N3CCOCC3)C(=C\c3ccc(Cl)cc3)/CC2)n1	Vif-APOBEC3F blk inconclusive
O=C(N/N=C/c1ccccc1Cl)c1[nH]c2ccc(Br)cc2c1-c1ccccc1	PINK1 expr mod inconclusive, Vif-APOBEC3F blk inconclusive, TRPML1 ag 71
Clc1ccccc1N1CCN(c2ncnc3c2c(-c2ccccc2)cn3-c2ccccc2)CC1	TRPML1 ag 59.5
OCCC1CN(Cc2cc3c(cc2Cl)OCO3)CCN1Cc1ccccc1 (centres undefined)	none
CCNc1ncc2nc(-c3ccc(OC)cc3)c(=O)n(Cc3cccc(OC)c3)c2n1	none (no result: Vif-APOBEC3F blk, TRPML1 blocker, Vif-APOBEC3G blk, TRPML1 ag)
Cc1nc2ccccc2n1C1CCN(C(=O)Nc2ccccc2)CC1	none
COc1cc(/C=C(/C#N)c2nc3ccccc3[nH]2)ccc1OCC(=O)Nc1ccccc1C	none
CCN(CC)c1ccc2cc(-c3nc(-c4ccc(Cl)cc4Cl)cs3)c(=O)oc2c1	Vif-APOBEC3F blk 7.08µM
NC(=O)c1ccc(NCC2CCCO2)c([N+](=O)[O-])c1 (centres undefined)	none
CN1C=CC2=C(C#N)C(N)C(C#N)(C#N)[C@H](c3ccccc3)[C@H]2C1 (some centres undefined)	PINK1 expr mod 12.6µM
O=C1/C(=C/c2ccc(N3CCCC3)cc2)NC(=S)N1C1CC1	PINK1 expr mod inconclusive, Vif-APOBEC3F blk 11µM, Vif-APOBEC3G blk 5.6µM, TRPML1 ag 50
Cc1onc(-c2ccccc2)c1C(=O)Nc1ncc([N+](=O)[O-])s1	PINK1 expr mod 12.6µM
Cc1ccn2c(NCc3ccccc3)c(-c3cccc(SC4CCCCC4)c3)nc2c1	PINK1 expr mod 25µM
